hcDAF12 agonist – H. contortus DAF-12 activation, primary screen; actives 1.4% (n = 370,000); HEK293 hcDAF-12 lit1-tk-luc reporter, luminescence; 0% DMSO, 100% Δ7-dafachronic acid; activation, % at 6.8 µM;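 active = activation above the mean of all tested compounds plus 3 SD, cut at about 5.5% in these data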;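 note: 100% = response to 3 µM Δ7-dafachronic acid high control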
ssDAF12 agonist – activates DAF-12 receptor from parasite S. stercoralis | HEK293 ssDAF-12/GRIP1 lit1-tk-luc reporter, luminescence; % of 3 µM dafachronic acid response | activation, % at 6.8 µM | actives 1% (n = 370,000) | AID 652126;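 active = activation above the mean over all tested compounds plus 3 SD, cut at about 0.9% in these data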;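 note: 0% = DMSO-only wells and 100% = 3 µM delta7-dafachronic acid wells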
hgDAF-12 ag – agonists of H. glycines DAF-12 nuclear receptor; HEK293 GAL4-hgDAF12 UAS-luciferase reporter, agonist luminescence; normalized to butyrate control; AID 687014; actives 1.8% (n = 370,000); activation, % at 6.8 µM;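 active = activation above a cutoff set at the mean of all screened compounds plus 3 SD, cut at about 10% in these data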;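 note: 0% = DMSO wells and 100% = sodium butyrate wells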
AHR act – activates the human aryl hydrocarbon receptor. P35869. AHR-responsive luciferase reporter cells, luminescence. activation, % at 5 µM. actives 2.5% (n = 320,000). AID 2796; in the data active = activation above about 47%;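 note: 0% = vehicle wells and 100% = reference agonist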
Target sequence (P35869 whole entry, looked up): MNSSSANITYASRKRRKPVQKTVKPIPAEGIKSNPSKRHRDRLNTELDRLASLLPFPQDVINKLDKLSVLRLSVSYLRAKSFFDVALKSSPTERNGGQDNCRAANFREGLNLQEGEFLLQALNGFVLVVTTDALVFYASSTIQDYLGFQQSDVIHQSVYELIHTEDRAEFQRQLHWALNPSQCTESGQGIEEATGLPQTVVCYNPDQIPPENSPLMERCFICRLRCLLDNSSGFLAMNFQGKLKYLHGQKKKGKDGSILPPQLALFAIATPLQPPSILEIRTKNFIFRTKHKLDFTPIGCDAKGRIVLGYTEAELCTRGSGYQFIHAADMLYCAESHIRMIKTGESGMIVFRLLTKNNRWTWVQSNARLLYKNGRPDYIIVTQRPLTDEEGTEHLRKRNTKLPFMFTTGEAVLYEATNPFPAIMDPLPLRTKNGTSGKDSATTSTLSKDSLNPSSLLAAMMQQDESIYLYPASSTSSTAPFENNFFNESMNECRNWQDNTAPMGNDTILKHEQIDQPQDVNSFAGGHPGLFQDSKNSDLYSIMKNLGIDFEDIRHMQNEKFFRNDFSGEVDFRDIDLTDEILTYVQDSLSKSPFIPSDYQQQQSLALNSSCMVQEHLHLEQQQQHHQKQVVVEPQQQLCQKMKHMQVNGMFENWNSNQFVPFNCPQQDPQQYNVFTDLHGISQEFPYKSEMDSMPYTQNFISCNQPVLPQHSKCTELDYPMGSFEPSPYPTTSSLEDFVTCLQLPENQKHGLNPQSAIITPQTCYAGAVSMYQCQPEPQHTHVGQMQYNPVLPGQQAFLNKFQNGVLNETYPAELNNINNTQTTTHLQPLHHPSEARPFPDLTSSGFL
DAX1 inh-1 – inhibitors of human orphan nuclear receptor DAX1 (NR0B1) | P51843 | HEK293 Gal4-DAX1 luciferase reporter, luminescence | inhibition, % at 6.75 µM | actives 0.99% (n = 340,000) | AID 504766;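 active = inhibition above the mean over all tested compounds plus 3 SD, cut at about 4.2% in these data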;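 note: 0% = DAX1-transfected cells with DMSO and 100% = empty-vector control cells with DMSO; inhibition shows as a rise in luminescence from relieved DAX1 repression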
DAX1 inh-2 – blocks DAX1 repression of SF-1 activated StAR promoter; HEK293T StAR-luciferase reporter, SF-1/DAX-1 repression relief; inhibition, % at 6.8 µM; actives 1.1% (n = 370,000); AID 652010;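 active = inhibition above the mean over all tested compounds plus 3 SD, cut at about 3.6% in these data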;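 note: 0% = DAX-1 cells with DMSO and 100% = cells lacking DAX-1 with DMSO; higher inhibition means more luminescence from relief of DAX-1 repression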
The depositor's hits bear a star; / = not tested or not shown. Sampled rows, rich in hits. Any-hit rate of the full collection: about 5.7%.

SMILES	hcDAF12 agonist	ssDAF12 agonist	hgDAF-12 ag	AHR act	DAX1 inh-1	DAX1 inh-2
CCc1cc(C(=O)OC)c(NC(=O)CSc2nccn2C)s1	-2	-1	2	5	0	-1
Cc1cc(NN=Cc2ccccn2)nc2ccccc12	3	-1	6	/	/	-2
CC(C)Cn1nc(NC(=O)c2cccs2)c2cc3ccccc3nc21	-1	-2	1	34	5.5*	0
Cc1cc2nn(-c3cccc4ccccc34)nc2cc1NC(=O)c1cccs1	-1	-2	-1	57*	3	-1
O=c1cnn(-c2ccccc2)c(-c2ccccc2)c1	-2	-1	0	50*	0	0
Cc1[nH]nc(-c2ccc(OCc3cnn(-c4ccccc4)c3)cc2O)c1Oc1ccccc1F	-1	-1	1	50*	2	0
Cc1ccc(Cc2c(-c3ccccc3)nc3cc(C)c(Br)c(C)n23)cc1	3	1.3*	6	/	/	-1
Cc1cc(F)cc(-c2cc(C(=O)NCc3ccccn3)[nH]n2)c1	-2	-1	2	/	/	1
CC(=O)c1sc(N/N=C/c2cccc([N+](=O)[O-])c2)nc1C	-1	-1	0	4	0	0
N/C(=N\OC(=O)c1cccc([N+](=O)[O-])c1)c1cccnc1	1	0	4	114*	1	0
Cc1ccc(CN2CC(C(=O)NCCC3=CCCCC3)CC2=O)cc1 (centres undefined)	0	-1	5	1	0	1
CCCCNC(=O)c1nc(C2CCN(S(=O)(=O)c3cccc(C(F)(F)F)c3)CC2)oc1-c1cccc(C(F)(F)F)c1	-1	-1	0	/	/	-1
COc1cc(COCC(O)CN2C(C)CCCC2C)cc(OC)c1OC (centres undefined)	2	-2	1	1	4.6*	0
COC(=O)C[C@H]1CC[C@H](NC(=O)c2cccc(F)c2)[C@@H](CO)O1	1	-1	1	/	/	-1
CCc1ccc(C(=O)CSc2n[nH]c(C)n2)cc1	1	-1	2	56*	1	0
CN(C)c1ccc(N2C(=O)CSC2=S)cc1	-1	0	-1	52*	-1	-1
COc1ccc(-c2sc3cc(OC)c(OC)cc3c2-c2ccc(O)cc2)cc1	0	-1	-2	18	0	-1
Cc1cc(S(=O)(=O)Nc2c(C(=O)O)[nH]c3ccccc23)ccc1F	2	1.1*	1	20	0	0
CC(C)(C)c1cc(NC(=O)C2CCCO2)no1 (centres undefined)	2	1.4*	8	0	1	1
CN(C)CCCN=c1cc(-c2ccccc2)oc2ccc(Cl)cc12	5	0	10	/	6.3*	4.4*
COc1cc(NC(=S)Nc2ccccn2)cc(OC)c1	3	0	1	74*	2	0
CCOc1ccc(/C=N/NC(=O)CNC(=O)c2ccc(S(=O)(=O)N3CCOCC3)cc2)cc1	1	-1	0	-2	0	0
CCc1ccc2nc(NC(=O)c3ccc(N4C(=O)CCC4=O)cc3)sc2c1	0	0	0	-2	4.4*	0
COCCN(C(=O)CSc1nnc(-c2ccccc2F)n1N)c1c(N)n(Cc2ccccc2)c(=O)[nH]c1=O	-1	-1	0	1	1	2
COc1ccc(NC(=O)Nc2cc(C)nn2-c2ccccc2)cc1	-1	-1	-1	/	/	1
SMILES	hcDAF12 agonist	ssDAF12 agonist	hgDAF-12 ag	AHR act	DAX1 inh-1	DAX1 inh-2
CCOC(=O)/C(=C\C=C1/Sc2ccccc2N1CC)C(C)=O	-3	-2	-2	53*	0	-2
COc1cccc(Nc2nc3ccccc3n3nnnc23)c1	-1	-1	4	35	1	1
Cc1ccc(NC(=O)Cn2cnc(C(=O)Nc3ccc(C)c(C)c3)n2)cc1C	-3	0	0	/	-2	0
O=C(Nc1cccc(Cl)c1)c1ccccc1NC(=O)C1CCCCC1C(=O)O (centres undefined)	2	0	11*	/	1	0
CC(C)=CCC12Oc3cc(O)ccc3C1(O)Oc1cc(O)c([C@H]3C=C(C)CC(c4ccc(O)cc4O)[C@H]3C(=O)c3ccc(O)cc3O)c(O)c1C2=O (some centres undefined)	/	/	/	1	/	/
C#CCn1c(C)cc(C)c(S(=O)(=O)c2ccccc2)c1=O	2	-1	11*	4	3	3
O=[N+]([O-])c1ccc(N/N=C/c2ccccc2)c(F)c1	1	-1	12*	1	1	0
N#CCn1c(CN2CCCC2)nc2ccccc2c1=O	-2	-1	0	-1	-1	0
Cc1cc(C)nc(Nc2n[nH]c(-c3ccc(N)cc3)n2)n1	3	0	11*	22	1	3
CCc1nc(N2CCN(C(=O)CCl)CC2)c2c3c(sc2n1)CC(C)CC3 (centres undefined)	0	-1	1	19	4.4*	-1
NNc1nc(Nc2ccccc2)nc(N2CCCCC2)n1	0	-2	0	20	0	0
O=C1CCCN1CC(O)CS(=O)(=O)Cc1ccccc1Cl (centres undefined)	-2	-1	1	3	1	0
O=C(NNc1ccccc1)/C(=C\c1cccnc1)NC(=O)c1ccccc1	-1	-1	2	1	3	0
CCN(CCN1CCCC1)C(=O)c1cc(COc2ccccc2SC)on1	3	-1	1	/	1	0
O=C(N/N=C/c1ccc(OC(F)F)cc1)C1=COCCO1	4	0	11*	19	4.9*	4.1*
N/C(=N\OC(=O)c1ccc(Cl)cc1Cl)c1cccnc1	1	-1	11*	27	3	2
COC(=O)c1c(NC(=O)C2CCCCC2C(=O)O)sc2c1CCCCC2 (centres undefined)	3	0	3	5	4.9*	2
COc1cccc(CNC(=O)CNC(=O)N2CC(=O)Nc3ccccc32)c1	-1	-1	1	6	1	3.7*
CC1(C)C2CC[C@]3(C)C(CC=C4[C@@H]5C[C@@](C)(CO)[C@@H](O)C[C@]56C[C@@H](OC6=O)[C@]43C)[C@@]2(C)CC[C@@H]1O (some centres undefined)	-1	-2	1	0	5.5*	0
COc1cccc(OCc2cc(C(=O)N3CCNC(=O)C3Cc3ccccc3)no2)c1 (centres undefined)	-1	-1	6	7	1	4.2*
CNC(=O)CC1C(=O)N(c2ccc(F)cc2)C(=S)N1NC(=O)c1ccc(Cl)cc1 (centres undefined)	-1	-1	-1	0	0	0
O=C(NCc1ccccc1)C1Cc2c(-c3ccc4c(c3)OCO4)ccnc2O1 (centres undefined)	0	-1	-3	/	/	4.4*
COCC(=O)Nc1cc(C)c2c(=O)oc3ccccc3c2n1	0	-2	0	7	1	-1
CN(C)c1ccc(-c2nc3ccccc3n2C)cc1	6	0	7	8	-3	4.0*
CCNc1nc(NC(C)(C)C)nc(SCC(N)=O)n1	-2	-1	2	0	0	0
COc1cc(C(C)=O)ccc1OCc1cc(C(=O)N(C)CCC2CCCCO2)no1 (centres undefined)	4	1.1*	10	23	2	1
C/C(=N\Nc1ccc(Cl)c(Cl)c1)c1ccc(-n2ccnc2)cc1	1	-2	2	23	-1	-1

Compound activity from PubChem.
